Values joined by “and” are separate entries in the source; they are usually repeats but may differ in a detail not shown here. Equal values may be shown once. Records with an inconclusive call do not appear. Some structures have more than one record in an assay (separate samples or runs), and their calls can disagree. Active and inactive are the calls of the source. The call rests on the fitted dose curve; in most records, active means well fitted inhibition curve with a large enough effect; inconclusive means small, poorly fitted or top-dose-only effect; inactive means flat fitted curve, though single readings scatter.
Assays:
CRL-7250 = normal cell line; experiment: Cytotoxic Profiling of Annotated Libraries Using Quantitative High-Throughput Screening (AID 1296008); conditions: Five cell lines viability, CellTiter-Glo ATP luminescence, 48-72 h; max response: stronger effect = lower value; on max response: on the % scale 0 is the no-effect control and ±100 the full control effect
In short: (§1)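 Cytotoxicity was measured as CellTiter-Glo ATP luminescence, read after 10 min at room temperature. Compound treatment of the cells lasted 48 or 72 hr at 37 degrees Celsius in a qHTS format.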

HEK293 = experiment: as above; conditions: Five cell lines viability, CellTiter-Glo ATP luminescence, 48-72 h; max response: stronger effect = lower value
In short: as §1

HaCat = experiment: as above; conditions: Five cell lines viability, CellTiter-Glo ATP luminescence, 48-72 h; max response: stronger effect = lower value
In short: as §1

PC26 = experiment: qHTS profiling for inhibitors of Plasmodium falciparum proliferation (AID 504749); conditions: P. falciparum in erythrocytes, SYBR Green DNA, 72 h; series mostly up to 28.7 µM
In short: (§2)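 SYBR Green fluorescence of parasite DNA, read after lysis and overnight dark incubation, measured growth over 72 h in erythrocyte culture at 0.3% parasitemia and 2.5% hematocrit. Data normalised to DMSO and 0.29 uM artemisinin, with plate-drift correction.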

PC49 = experiment: as above; conditions: P. falciparum in erythrocytes, SYBR Green DNA, 72 h; series mostly up to 28.7 µM
In short: as §2

SC27B = experiment: as above; conditions: P. falciparum in erythrocytes, SYBR Green DNA, 72 h; series mostly up to 28.7 µM
In short: as §2

TAB109 = experiment: as above; conditions: P. falciparum in erythrocytes, SYBR Green DNA, 72 h; series mostly up to 28.7 µM
In short: as §2

TAB113 = experiment: as above; conditions: P. falciparum in erythrocytes, SYBR Green DNA, 72 h; series mostly up to 28.7 µM
In short: as §2

TAB165 = experiment: as above; conditions: P. falciparum in erythrocytes, SYBR Green DNA, 72 h; series mostly up to 28.7 µM
In short: as §2

W2 = experiment: as above; conditions: P. falciparum in erythrocytes, SYBR Green DNA, 72 h; series mostly up to 28.7 µM
In short: as §2
Further: nearly all actives have a fitted effect of over 60% in size.
Potency means the concentration at half of the fitted maximal effect.

CCC(C)(C#N)O[C@@H]1O[C@H](CO)[C@@H](O)[C@H](O)[C@H]1O (stereo not given in full)
inactive: max response (CRL-7250) -24.5% | outcome (HEK293) | outcome (HaCat)

COC1CC(=O)C23C(=O)NC(CC(C)C)C2C(C)=C(C)C(OO)C3/C=C(\C)CCC(O)C1O (stereo not given)
inactive: outcome (CRL-7250) | max response (HEK293) 3.17% | outcome (HaCat)

C[C@H]1C(=O)O[C@H]2[C@H](O)[C@]34C5OC(=O)[C@]3(O[C@@H]3OC(=O)[C@H](O)C34[C@H](C(C)(C)C)[C@H]5O)C12O (stereo not given in full)
inactive: outcome (CRL-7250) | max response (HEK293) -8.69% | outcome (HaCat)

CC(C)[C@@H](CN1CC[C@@](C)(c2cccc(O)c2)[C@@H](C)C1)NC(=O)[C@H]1Cc2ccc(O)cc2CN1
inactive: outcome (CRL-7250) | max response (HEK293) -18.6% | outcome (HaCat)

Cc1c(Cl)cccc1S(=O)(=O)Nc1nc(CC(=O)N2CCN(C)CC2)cs1
inactive: max response (CRL-7250) 0.391% | max response (HEK293) -10.3% | outcome (HaCat)

C[C@H]1O[C@@H](O[C@H]2C[C@@H](O)[C@]3(CO)C4C(CC[C@]3(O)C2)[C@@]2(O)CC[C@H](C3=CC(=O)OC3)[C@@]2(C)C[C@H]4O)[C@@H](O)[C@@H](O)[C@H]1O (stereo not given in full)
active: Potency (CRL-7250) 122 nM | Potency (HEK293) 343 nM | Potency (HaCat) 968 nM

Cc1cn(C[C@H](N)C(=O)O)c(=O)n(Cc2cc(-c3ccccc3)sc2C(=O)O)c1=O
inactive: max response (CRL-7250) -1.8% | max response (HEK293) -3.99% | max response (HaCat) -2.49%

CC(=O)OC1CC(O)C2(C)C(CC(OC(C)=O)C3(C)C2CCC2(C)C(c4ccoc4)C(=O)C4OC423)C1(C)C (stereo not given)
inactive: max response (CRL-7250) -9.87% | outcome (HEK293) | max response (HaCat) -22.5%

COC1CC(OC2CCC3(C=O)C(CCC4C3CCC3(C)C(C5=CC(=O)OC5)CCC43O)C2)OC(C)C1OC1OC(CO)C(O)C(O)C1O (stereo not given)
active: Potency (CRL-7250) 96.8 nM | Potency (HEK293) 193 nM | Potency (HaCat) 685 nM

C[CH2][Hg][S]c1ccccc1C(=O)O
active: Potency (PC26) 3790 nM | Potency (PC49) 2240 nM | Potency (SC27B) 3980 nM | Potency (TAB109) 2510 nM | Potency (TAB113) 3160 nM | Potency (TAB165) 2240 nM | Potency (W2) 2130 nM | Potency (CRL-7250) 16800 nM

CCCCCCCCCC(=O)O[C@H]1CC[C@H]2[C@@H]3CCC4=CC(=O)CC[C@]4(C)[C@H]3CC[C@]12C
inactive: Potency (PC26) | Potency (PC49) | Potency (SC27B) | Potency (TAB109) | Potency (TAB113) | Potency (TAB165)

C[C@@](O)(COc1ccc(C#N)cc1)C(=O)Nc1ccc(C#N)c(C(F)(F)F)c1
inactive: max response (CRL-7250) -2.54% | outcome (HaCat)
active: Potency (HEK293) 14600 nM

CC(C)(O)[C@H]1O[C@H]2CC[C@@]3(C)[C@@](O)(CC[C@H]4Cc5c([nH]c6ccccc56)[C@@]43C)C2=CC1=O
inactive: max response (CRL-7250) -14.1% | max response (HEK293) 2.88% | max response (HaCat) 0.588%

COC(=O)C12C(=O)C(C)(O)C(=O)C1(C)C(C)=CC1C34CCC(OC3=O)C(C)(CO)C4CCC12C (stereo not given)
inactive: outcome (CRL-7250) | max response (HEK293) 4.01% | max response (HaCat) 0.667%

CN1CCC[C@@H]1Cc1c[nH]c2ccc(Nc3ncccc3[N+](=O)[O-])cc12
inactive: outcome (CRL-7250) | max response (HEK293) -20.4% | max response (HaCat) -5.05%

CC12CCC3C(CCC4(O)CC(O)CCC34C=O)C1(O)CCC2C1=CC(=O)OC1 (stereo not given)
active: Potency (CRL-7250) 326 nM | Potency (HEK293) 1030 nM | Potency (HaCat) 1640 nM

OC1(c2ccc(Cl)cc2)c2ccccc2C2=NCCN21 (stereo not given)
inactive: outcome (CRL-7250) | max response (HEK293) -19.8% | max response (HaCat) 0.153%

C/C=C(\C)C(=O)OC1CC2C(CC=C3CC(OC4CC(OC)C(OC5CC(OC)C(OC6OC(C)C(OC7OC(CO)C(O)C(O)C7O)C(OC)C6O)C(C)O5)C(C)O4)CCC32C)C2(O)CCC(C(C)=O)C12C (stereo not given)
inactive: outcome (CRL-7250) | max response (HEK293) -9.26% | outcome (HaCat)

C[C@H](NC(=O)Cc1cc(F)cc(F)c1)C(=O)N[C@@H]1N=C(c2ccccc2)c2ccccc2N(C)C1=O
inactive: outcome (CRL-7250) | max response (HEK293) -14.2% | outcome (HaCat)

O=C1C[C@@H]2OCC=C3CN4CC[C@]56c7ccccc7N1[C@H]5[C@H]2[C@H]3C[C@H]46
inactive: outcome (CRL-7250) | max response (HEK293) -6.49% | outcome (HaCat)

c1ccc2sc(SNC3CCCCC3)nc2c1
inactive: Potency (PC26) | Potency (PC49) | Potency (SC27B) | Potency (TAB109) | Potency (TAB113) | Potency (TAB165)

CCN1C[C@]2(OC(=O)c3ccccc3NC(C)=O)CC[C@H](OC)[C@@]34[C@@H]2C[C@@H]([C@@H]13)[C@@]1(O)C[C@H](OC)[C@H]2C[C@@H]4[C@]1(O)[C@H]2OC
inactive: max response (CRL-7250) -8.79% | max response (HEK293) -11.1% | outcome (HaCat)

CCOc1ccccc1-n1c(C(C)N2CCN(C(=O)COc3ccc(Cl)cc3)CC2)nc2ccccc2c1=O (stereo not given)
inactive: max response (HaCat) -19.2%
active: Potency (CRL-7250) 5.17 µM and 3.71 µM | Potency (HEK293) 4.11 µM and 2.95 µM | Potency (HaCat) 18600 nM

COCC1OC(=O)c2coc3c2C1(C)C1=C(C3=O)C2CCC(=O)C2(C)CC1O (stereo not given)
inactive: outcome (CRL-7250) | outcome (HEK293) | outcome (HaCat)

Clc1ccc(OCC2=NCCN2)cc1Cl
inactive: outcome (CRL-7250) | outcome (HEK293) | outcome (HaCat)

CC1CCC(C(C)C)C(OC(=O)c2ccccc2N)C1 (stereo not given)
inactive: Potency (PC26) | Potency (PC49) | Potency (SC27B) | Potency (TAB109) | Potency (TAB113)

COC1=CC(=O)O[C@@H](/C=C/c2ccccc2)C1
inactive: max response (CRL-7250) -9.99% | max response (HEK293) -8.8% | outcome (HaCat)

Source: PubChem BioAssay (NCATS)
